Results from publication PMC8384837, “Expanding the binding specificity for RNA recognition by a PUF domain”.
Changes are numbered by the printed parent chain.

Tests used:
Test in all cases: yeast three-hybrid, YBZ-1, SC-Leu-His + 0.5 mM 3-AT, 4 days
Settings in all cases: tags: N-Gal4 AD-HA kept; label: inside an RPR1-promoter hybrid RNA with tandem MS2 sites; ssRNA
PUM1 PUF domain R4-NYP = PUM1 PUF domain R4-NYP (Homo sapiens, UniProt Q14671 828-1176, H972Y;Q975P)
Outline: (§1)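 A centromeric plasmid in strain YBZ-1 co-expressed Pumilio-1 PUF domain libraries, randomized at the three base-contacting residues of each repeat, with matching RNA elements; the strain carries a LexA–MS2 coat fusion and a HIS3 reporter. After four days on SC-Leu (input) or SC-Leu-His + 0.5 mM 3-AT (selection), the repeat regions were PCR-amplified and Illumina-sequenced. The interaction score is the log change in variant frequency from input to selection, using log2 and a pseudocount of 1 where absent.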

PUM1 PUF domain R4-MPS = PUM1 PUF domain R4-MPS (Homo sapiens, UniProt Q14671 828-1176, N971M;H972P;Q975S)
Outline: as §1

PUM1 PUF domain R6-NWI = target: T1, PUM1 PUF domain R6-NWI (Homo sapiens, UniProt Q14671 828-1176, Y1044W;Q1047I)
T1 sequence: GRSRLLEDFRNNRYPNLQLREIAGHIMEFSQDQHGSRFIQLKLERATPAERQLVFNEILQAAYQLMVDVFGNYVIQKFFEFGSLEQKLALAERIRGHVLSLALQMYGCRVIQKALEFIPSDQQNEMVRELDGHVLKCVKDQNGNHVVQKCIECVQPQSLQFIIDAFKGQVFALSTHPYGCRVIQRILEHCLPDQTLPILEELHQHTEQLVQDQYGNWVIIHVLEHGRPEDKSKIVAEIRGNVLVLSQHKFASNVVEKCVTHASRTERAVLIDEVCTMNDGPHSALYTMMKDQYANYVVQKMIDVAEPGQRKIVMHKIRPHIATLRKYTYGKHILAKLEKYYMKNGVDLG
Outline: as §1

PUM1 PUF domain R5-LLR = PUM1 PUF domain R5-LLR (Homo sapiens, UniProt Q14671 828-1176, C1007L;R1008L;Q1011R)
Outline: as §1

PUM1 PUF domain R3-GND = PUM1 PUF domain R3-GND (Homo sapiens, UniProt Q14671 828-1176, C935G;R936N;Q939D)
Outline: as §1

PUM1 PUF domain R5-RQP = PUM1 PUF domain R5-RQP (Homo sapiens, UniProt Q14671 828-1176, C1007R;R1008Q;Q1011P)
Outline: as §1

PUM1 PUF domain R6-GWK = target: T2, PUM1 PUF domain R6-GWK (Homo sapiens, UniProt Q14671 828-1176, N1043G;Y1044W;Q1047K)
T2 sequence: T1 sequence with N216G, I220K
Outline: as §1

PUM1 PUF domain R5-KSS = PUM1 PUF domain R5-KSS (Homo sapiens, UniProt Q14671 828-1176, C1007K;R1008S;Q1011S)
Outline: as §1

PUM1 PUF domain R3-RAM = PUM1 PUF domain R3-RAM (Homo sapiens, UniProt Q14671 828-1176, C935R;R936A;Q939M)
Outline: as §1

GGCUAGAACUAGUGGAUCCCCCGGCGCCCGGCGGCUCGAGCCCGGGUAAGUGUAUAUAGUCUGCAUGCCGCCGGGCGCCAUGCCUGCAGGUCGACUCUAGAAAACAUG
binding signal (PUM1 PUF domain R4-NYP): 2.54 log2 enrichment (interaction score)

GGCUAGAACUAGUGGAUCCCCCGGCGCCCGGCGGCUCGAGCCCGGGUAAGUGUACAUAGUCUGCAUGCCGCCGGGCGCCAUGCCUGCAGGUCGACUCUAGAAAACAUG
binding signal (PUM1 PUF domain R4-NYP): 2.11 log2 enrichment (interaction score)
binding signal (PUM1 PUF domain R4-MPS): 2.38 log2 enrichment (interaction score)

GGCUAGAACUAGUGGAUCCCCCGGCGCCCGGCGGCUCGAGCCCGGGUAAGUGAAAAUAGUCUGCAUGCCGCCGGGCGCCAUGCCUGCAGGUCGACUCUAGAAAACAUG
binding signal (PUM1 PUF domain R6-NWI): 3.09 log2 enrichment (interaction score)

GGCUAGAACUAGUGGAUCCCCCGGCGCCCGGCGGCUCGAGCCCGGGUAAGUGUUAAUAGUCUGCAUGCCGCCGGGCGCCAUGCCUGCAGGUCGACUCUAGAAAACAUG
binding signal (PUM1 PUF domain R5-LLR): 2.92 log2 enrichment (interaction score)

GGCUAGAACUAGUGGAUCCCCCGGCGCCCGGCGGCUCGAGCCCGGGUAAGUGUAAGUAGUCUGCAUGCCGCCGGGCGCCAUGCCUGCAGGUCGACUCUAGAAAACAUG
binding signal (PUM1 PUF domain R3-GND): 3.15 log2 enrichment (interaction score)

GGCUAGAACUAGUGGAUCCCCCGGCGCCCGGCGGCUCGAGCCCGGGUAAGUGUAAAUAGUCUGCAUGCCGCCGGGCGCCAUGCCUGCAGGUCGACUCUAGAAAACAUG
binding signal (PUM1 PUF domain R5-RQP): 2.21 log2 enrichment (interaction score)
binding signal (PUM1 PUF domain R6-GWK): 7.25 log2 enrichment (interaction score)
binding signal (PUM1 PUF domain R4-MPS): 4.59 log2 enrichment (interaction score)

GGCUAGAACUAGUGGAUCCCCCGGCGCCCGGCGGCUCGAGCCCGGGUAAGUGUCAAUAGUCUGCAUGCCGCCGGGCGCCAUGCCUGCAGGUCGACUCUAGAAAACAUG
binding signal (PUM1 PUF domain R5-RQP): 4.91 log2 enrichment (interaction score)
binding signal (PUM1 PUF domain R5-KSS): 3.4 log2 enrichment (interaction score)

GGCUAGAACUAGUGGAUCCCCCGGCGCCCGGCGGCUCGAGCCCGGGUAAGUGUAAUUAGUCUGCAUGCCGCCGGGCGCCAUGCCUGCAGGUCGACUCUAGAAAACAUG
binding signal (PUM1 PUF domain R3-RAM): 2.45 log2 enrichment (interaction score)
